Assay [1] addresses T1, Mitogen-activated protein kinase 12 (Homo sapiens) (UniProt P53778).
T1 sequence (whole entry): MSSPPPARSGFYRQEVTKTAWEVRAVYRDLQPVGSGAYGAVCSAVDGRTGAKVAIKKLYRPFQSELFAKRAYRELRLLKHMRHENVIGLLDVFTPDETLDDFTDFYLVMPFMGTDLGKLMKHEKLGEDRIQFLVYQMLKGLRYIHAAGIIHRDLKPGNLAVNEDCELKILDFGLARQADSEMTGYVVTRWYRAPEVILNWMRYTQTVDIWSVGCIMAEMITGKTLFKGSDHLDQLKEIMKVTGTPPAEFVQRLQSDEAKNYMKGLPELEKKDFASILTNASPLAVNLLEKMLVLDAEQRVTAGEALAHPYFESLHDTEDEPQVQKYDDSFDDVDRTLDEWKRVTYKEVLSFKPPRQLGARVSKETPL
Particulars: at 1 µM.

The target in assay [2] is SRSF protein kinase 1 (Homo sapiens) (UniProt Q96SB4). Particulars: at 0.1 µM.
SRSF protein kinase 1 (Homo sapiens), sequence (Q96SB4 whole entry): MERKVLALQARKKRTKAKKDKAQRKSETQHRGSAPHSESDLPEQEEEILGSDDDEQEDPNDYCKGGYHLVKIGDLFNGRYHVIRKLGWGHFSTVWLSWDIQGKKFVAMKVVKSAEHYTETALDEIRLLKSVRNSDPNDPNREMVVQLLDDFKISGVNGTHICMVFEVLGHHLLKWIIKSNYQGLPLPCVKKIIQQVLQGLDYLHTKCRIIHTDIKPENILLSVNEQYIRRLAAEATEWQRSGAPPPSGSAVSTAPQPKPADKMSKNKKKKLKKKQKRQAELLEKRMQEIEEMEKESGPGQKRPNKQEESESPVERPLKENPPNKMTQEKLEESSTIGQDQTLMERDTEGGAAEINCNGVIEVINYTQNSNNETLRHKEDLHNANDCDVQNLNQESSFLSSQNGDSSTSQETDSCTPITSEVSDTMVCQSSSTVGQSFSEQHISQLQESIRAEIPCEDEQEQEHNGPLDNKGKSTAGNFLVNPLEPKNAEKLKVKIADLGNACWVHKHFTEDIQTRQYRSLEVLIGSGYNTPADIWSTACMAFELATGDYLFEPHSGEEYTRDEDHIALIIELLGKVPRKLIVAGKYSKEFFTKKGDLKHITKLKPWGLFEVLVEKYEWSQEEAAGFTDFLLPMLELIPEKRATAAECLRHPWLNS
Assay [3] shares this target. The conditions noted are these: at 1 µM.
Assay [4] deals with Phosphatidylinositol 4,5-bisphosphate 3-kinase catalytic subunit alpha isoform (Homo sapiens) (UniProt P42336). The conditions noted are these: at 0.1 µM.
Phosphatidylinositol 4,5-bisphosphate 3-kinase catalytic subunit alpha isoform (Homo sapiens), sequence (P42336 whole entry, canonical isoform): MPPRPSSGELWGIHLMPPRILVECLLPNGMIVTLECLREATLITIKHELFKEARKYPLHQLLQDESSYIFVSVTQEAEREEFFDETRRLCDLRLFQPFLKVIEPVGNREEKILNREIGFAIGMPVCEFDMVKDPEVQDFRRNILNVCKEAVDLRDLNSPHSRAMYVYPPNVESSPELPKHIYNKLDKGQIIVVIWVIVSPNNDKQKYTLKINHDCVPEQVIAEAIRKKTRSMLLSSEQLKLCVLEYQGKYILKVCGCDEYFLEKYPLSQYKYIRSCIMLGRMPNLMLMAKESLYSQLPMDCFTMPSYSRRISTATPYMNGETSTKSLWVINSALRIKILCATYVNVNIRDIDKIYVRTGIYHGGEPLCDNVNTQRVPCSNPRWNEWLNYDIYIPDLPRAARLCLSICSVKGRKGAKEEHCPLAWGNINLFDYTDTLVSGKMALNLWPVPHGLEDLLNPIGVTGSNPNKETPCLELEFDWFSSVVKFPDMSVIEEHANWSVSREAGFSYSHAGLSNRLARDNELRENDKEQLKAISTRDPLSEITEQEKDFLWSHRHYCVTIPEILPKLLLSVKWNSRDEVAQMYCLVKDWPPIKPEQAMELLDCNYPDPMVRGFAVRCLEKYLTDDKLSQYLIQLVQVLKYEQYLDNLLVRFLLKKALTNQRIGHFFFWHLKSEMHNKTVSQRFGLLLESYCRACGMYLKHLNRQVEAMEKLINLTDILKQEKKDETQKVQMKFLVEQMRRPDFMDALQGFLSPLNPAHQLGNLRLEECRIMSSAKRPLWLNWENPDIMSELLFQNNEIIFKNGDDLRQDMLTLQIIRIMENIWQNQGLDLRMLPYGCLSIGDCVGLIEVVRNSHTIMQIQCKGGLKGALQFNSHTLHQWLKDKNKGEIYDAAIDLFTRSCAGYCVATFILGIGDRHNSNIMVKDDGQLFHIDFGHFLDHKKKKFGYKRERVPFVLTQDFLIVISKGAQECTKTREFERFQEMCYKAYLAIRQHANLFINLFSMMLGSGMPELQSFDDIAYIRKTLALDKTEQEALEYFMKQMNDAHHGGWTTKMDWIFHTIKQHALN
Assay [5] has the same target. Particulars: at 1 µM.
The target in assay [6] is T2, Phosphatidylinositol 4,5-bisphosphate 3-kinase catalytic subunit delta isoform (Homo sapiens) (UniProt O00329).
T2 sequence (whole entry): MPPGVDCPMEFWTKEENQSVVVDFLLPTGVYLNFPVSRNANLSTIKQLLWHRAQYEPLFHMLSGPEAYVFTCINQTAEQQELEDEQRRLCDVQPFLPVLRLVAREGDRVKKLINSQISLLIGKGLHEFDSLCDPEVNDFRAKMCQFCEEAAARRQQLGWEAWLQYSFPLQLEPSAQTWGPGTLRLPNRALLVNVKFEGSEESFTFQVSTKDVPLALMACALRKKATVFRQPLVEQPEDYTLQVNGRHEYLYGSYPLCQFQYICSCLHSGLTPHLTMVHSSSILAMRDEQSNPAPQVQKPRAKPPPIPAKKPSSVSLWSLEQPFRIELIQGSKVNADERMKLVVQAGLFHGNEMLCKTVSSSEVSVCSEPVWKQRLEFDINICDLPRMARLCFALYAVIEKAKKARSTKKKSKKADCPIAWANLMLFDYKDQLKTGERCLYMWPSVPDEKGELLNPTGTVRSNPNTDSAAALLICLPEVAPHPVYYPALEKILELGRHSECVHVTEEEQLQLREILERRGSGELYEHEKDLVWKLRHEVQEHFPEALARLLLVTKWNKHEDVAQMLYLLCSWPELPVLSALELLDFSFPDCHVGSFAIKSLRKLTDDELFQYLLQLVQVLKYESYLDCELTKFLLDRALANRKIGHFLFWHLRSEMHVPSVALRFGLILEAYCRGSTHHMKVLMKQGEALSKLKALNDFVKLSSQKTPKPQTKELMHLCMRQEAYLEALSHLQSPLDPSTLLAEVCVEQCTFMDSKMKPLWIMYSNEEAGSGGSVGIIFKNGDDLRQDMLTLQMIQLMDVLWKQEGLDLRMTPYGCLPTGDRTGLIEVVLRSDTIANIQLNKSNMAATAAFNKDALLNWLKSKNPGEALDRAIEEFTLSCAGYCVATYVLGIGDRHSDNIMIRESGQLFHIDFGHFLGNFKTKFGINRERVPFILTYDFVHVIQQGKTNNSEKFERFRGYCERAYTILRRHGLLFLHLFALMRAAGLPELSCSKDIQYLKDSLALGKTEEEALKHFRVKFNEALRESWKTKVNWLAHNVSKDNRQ
Particulars: at 0.1 µM.

For assay [7], the target named is T2, Phosphatidylinositol 4,5-bisphosphate 3-kinase catalytic subunit delta isoform (Homo sapiens). The conditions noted are these: at 1 µM.
The target of assay [8] is Phosphatidylinositol 4-kinase beta (Homo sapiens) (UniProt Q9UBF8). Particulars: at 0.1 µM.
Phosphatidylinositol 4-kinase beta (Homo sapiens), sequence (Q9UBF8 2-816 limits assumed): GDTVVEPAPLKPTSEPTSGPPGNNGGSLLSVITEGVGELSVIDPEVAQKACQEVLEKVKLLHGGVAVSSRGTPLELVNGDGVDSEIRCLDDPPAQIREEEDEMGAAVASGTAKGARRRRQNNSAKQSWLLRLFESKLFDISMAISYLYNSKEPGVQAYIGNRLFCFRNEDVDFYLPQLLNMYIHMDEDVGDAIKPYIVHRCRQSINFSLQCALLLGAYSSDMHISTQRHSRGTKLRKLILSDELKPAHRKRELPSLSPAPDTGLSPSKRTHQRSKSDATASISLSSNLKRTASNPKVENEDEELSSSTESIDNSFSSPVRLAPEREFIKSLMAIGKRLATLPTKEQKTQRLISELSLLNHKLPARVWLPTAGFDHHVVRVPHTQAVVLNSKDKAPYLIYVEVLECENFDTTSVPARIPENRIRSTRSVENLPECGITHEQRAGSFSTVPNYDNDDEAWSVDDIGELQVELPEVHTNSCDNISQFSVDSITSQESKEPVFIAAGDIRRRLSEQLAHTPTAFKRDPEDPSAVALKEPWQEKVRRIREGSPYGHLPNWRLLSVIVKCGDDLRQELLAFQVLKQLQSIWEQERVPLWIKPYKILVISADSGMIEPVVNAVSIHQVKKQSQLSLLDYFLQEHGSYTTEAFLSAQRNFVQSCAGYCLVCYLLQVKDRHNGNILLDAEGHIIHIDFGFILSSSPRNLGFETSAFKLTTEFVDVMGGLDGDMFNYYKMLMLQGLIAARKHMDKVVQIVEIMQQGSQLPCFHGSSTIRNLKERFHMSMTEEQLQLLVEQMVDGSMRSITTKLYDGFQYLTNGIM
Assay [9] has the same target. Particulars: at 1 µM.
Assay [10] has as its target Sphingosine kinase 1 (Homo sapiens) (UniProt Q9NYA1). Particulars: at 0.1 µM.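 Also: mean percent inhibition of SPHK1 activity, measured within the GSK PKIS screening panel.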

Values joined by “and” are separate entries in the source; they are usually repeats but may differ in a detail not shown here. Equal values may be shown once.

A word on the inhibition: it is the change of the read-out against control, counted positive when it falls.

Sphingosine kinase 1 (Homo sapiens), sequence (Q9NYA1 whole entry): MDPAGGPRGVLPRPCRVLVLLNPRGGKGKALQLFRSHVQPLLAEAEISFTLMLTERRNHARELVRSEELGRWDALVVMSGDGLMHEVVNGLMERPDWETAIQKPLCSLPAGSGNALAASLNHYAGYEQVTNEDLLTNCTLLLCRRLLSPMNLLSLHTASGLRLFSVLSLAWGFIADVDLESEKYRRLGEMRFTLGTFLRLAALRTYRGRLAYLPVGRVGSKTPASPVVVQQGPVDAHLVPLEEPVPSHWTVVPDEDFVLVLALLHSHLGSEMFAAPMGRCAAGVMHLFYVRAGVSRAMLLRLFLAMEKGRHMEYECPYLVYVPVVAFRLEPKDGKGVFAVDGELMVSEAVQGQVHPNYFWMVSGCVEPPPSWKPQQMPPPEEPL

Turning to `COC(=O)Nc1nc2ccc(Oc3ccc(NC(=O)Nc4cc(C(F)(F)F)ccc4F)cc3)cc2s1`, the inhibition in assay [1] is 2.85%; in assay [2] it was -1.59%; in assay [3] it was -2.01%; in [4] it was -0.49%; in [5], 2.51%; in assay [6], 1.44%. The inhibition in assay [7] is 6.58%; in assay [8], -2.75%; in [9], -0.16%; in [10] it was -0.71%.
`NC(=O)c1ccc2c(-c3ccnc(NCCCO)n3)c(-c3ccc(F)cc3)nn2c1`: the inhibition is 3.04% in [1]; -2.08% in [2]; -2.11% in [3]; 2.83% in assay [4]; 6.09% in assay [5]; 2.78% in assay [6]. Moreover, the inhibition in assay [7] was 6.2%; in [8], -2.18%; in [9], 3.6%; in assay [10], -2.85%.
As for `CC(C)c1ccc(-c2cc(-c3c[nH]nc3-c3ccccn3)ccn2)cc1`, the inhibition was 1.41% in [1]; -1.6% in assay [2]; -2.44% in [3]; 0.78% in assay [4]; 1.76% in [5]; 0.89% in [6]. The inhibition in assay [7] is 4.14%; in [8], 1.73%; in [9], 0.67%; in [10], 1.34%.
As for `NS(=O)(=O)c1ccc(N/N=C2\C(=O)Nc3ccc(C(=O)NCc4ccncc4)cc32)cc1`, the inhibition in assay [1] is 2.56%; in [2], -1.11%; in assay [3], 2.06%; in assay [4] it was 0.9%; in assay [5] it was 0.8%; in assay [6] it was 0.21%. Besides, the inhibition in [7] is 0.37%; in assay [8], -0.51%; in [9], -0.17%; in assay [10], -0.37%.
On to `COc1cc2c(cc1Nc1nc(Nc3cccc(F)c3C(N)=O)c3cc[nH]c3n1)N(C(=O)CN1CCN(C(C)C)CC1)CC2`, for which the inhibition in [1] is 2.81%; in [2], -3.13%; in assay [3], -1.66%; in assay [4] it was 0.54%; in assay [5] it was 0.15%; in assay [6], -1.97%. In addition, the inhibition was -0.26% in [7], -0.22% in assay [8], 0.87% in [9] and 0.42% in [10].
As to `c1cnn2ncc(-c3ccnc(NCCCN4CCOCC4)n3)c2c1`, the inhibition in assay [1] was 3.02%; in assay [2], -1.76%; in assay [3], -3.38%; in assay [4], 6.11%; in [5], 8.31%; in assay [6] it was 7.14%. Besides, the inhibition is 7.98% in assay [7], 1.61% in assay [8], 9.05% in assay [9] and -6.03% in [10].
Consider `CCN1CCC(C(=O)Nc2n[nH]c3nnc(-c4cccc(F)c4F)cc23)CC1`, for which the inhibition in [1] was -1.22%; in assay [2], -1.43%; in assay [3] it was 0.92%; in assay [4], -1.4%; in assay [5], -2.49%; in [6], -3.18%. For the same compound, the inhibition in assay [7] is -0.47%; in assay [8], 0.1%; in assay [9], -1.04%; in assay [10], 0.46%.
`Nc1nonc1-c1nc2cnccc2n1C1CC1`: the inhibition in assay [1] was 3.34% and 3.65%; in assay [2], -1.33% and -0.52%; in [3], -1.72% and -0.89%; in [4], 2.95% and 6.82%; in [5], 3.77% and 8%; in assay [6], 1.84% and 8.17%. In addition, the inhibition in [7] was 2.3% and 9.78%; in assay [8], 0.74% and 1.33%; in assay [9], -6.41% and 0.29%; in assay [10], -1.72% and 0.56%.
For `Cn1c(-c2nonc2N)nc2cnccc21`, the inhibition was 2.23% in assay [1]; -3.06% in assay [2]; -4.33% in [3]; 1.04% in assay [4]; 3.15% in assay [5]; 1.35% in assay [6]. Besides, the inhibition was 1.72% in [7], 1.38% in [8], -3.7% in assay [9] and -0.45% in [10].
As to `O=C(Nc1n[nH]c2nnc(-c3cccnc3)cc12)C1CC1`, the inhibition in [1] was 3.03%; in assay [2], -1.16%; in assay [3], -0.28%; in assay [4], 0.13%; in [5], 1.26%; in assay [6], 1.05%. Further, the inhibition was 1.67% in assay [7], -1.26% in assay [8], 3.04% in assay [9] and 1.36% in [10].
For `CNC(=O)c1ncccc1Nc1nc(Nc2cc3c(cc2OC)CCCN3C(=O)CN(C)C)nc2[nH]ccc12`, the inhibition in assay [1] was 2.94%; in assay [2], -1.98%; in [3], -0.43%; in assay [4] it was 3.55%; in assay [5], 1.58%; in [6], 1.46%. For the same compound, the inhibition is 4.15% in assay [7], -2.24% in [8], 1.56% in assay [9] and 3.95% in [10].
Consider `CNC(=O)c1cncc(/C=C/c2ccccc2C)c1`, for which the inhibition is 1.72% in assay [1]; -0.49% in assay [2]; 2.3% in [3]; 2.18% in assay [4]; 2.76% in assay [5]; 1.24% in assay [6]. Moreover, the inhibition in assay [7] is 0.42%; in assay [8], -3.61%; in [9] it was 7.59%; in [10] it was 0.67%.
As for `COc1ccc(-c2nn3ncccc3c2-c2ccnc(Nc3ccc(F)c(F)c3)n2)cc1`, the inhibition in assay [1] is 2.57%; in [2], -0.49%; in [3], 4.3%; in assay [4], 4.28%; in assay [5], 3.75%; in [6], 1.6%. Moreover, the inhibition was 1.61% in [7], -1.35% in assay [8], -6.41% in [9] and -0.41% in [10].
Turning to `CN(C)CCNC(=O)Nc1ccc(N(C)c2ccnc(Nc3ccc(CS(C)(=O)=O)cc3)n2)cc1`, the inhibition in assay [1] is 2.24%; in assay [2], -1.44%; in assay [3], -2.68%; in assay [4], 2.6%; in assay [5], 3.13%; in [6], 2.63%. Also, the inhibition is 5.9% in assay [7], 2.65% in assay [8], 15.7% in assay [9] and 0.26% in assay [10].
As for `CC1=C(C(=O)Nc2ccc3[nH]ncc3c2)C(c2ccc(F)cc2)N=C(c2ccc(C(F)(F)F)nc2)N1` (stereo not given), the inhibition in [1] is 1.85%; in assay [2], -1.07%; in assay [3], -0.7%; in assay [4], 2.87%; in assay [5], 4.33%; in [6], 2.9%. Moreover, the inhibition in assay [7] was 4.49%; in assay [8], 4.33%; in assay [9] it was -3.27%; in assay [10], -0.6%.
